Only some compounds are listed: those with a hit (about 2.8% of all), similar ones and a draw of the others.
PAX8 reporter = inhibitors of PAX8 transcriptional activity in RMG-I cells; actives 1.2% (n = 360,000); inhibition, % at 12.6 µM; RMG-I TPO-luciferase reporter, SteadyGlo, 24 h; AID 652154;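 active means mean replicate inhibition at least 60% with every replicate also reaching 60%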;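 further: luciferase light reporting Pax8 driven TPO promoter activity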
LGR2 inh = inhibitors of bursicon-induced Drosophila LGR2 receptor cAMP signaling | HEK293 LGR2, CRE-luciferase, bursicon-stimulated, 4 h | inhibition, % at 9.99 µM | actives 0.35% (n = 380,000);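 active means drop in luminescence signal, shown as inhibition above about 50% in the replicate tests, limit read from the data, passing the limit was not always enough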;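 further: agonist challenge used bursicon conditioned medium at about half maximal strength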
EWS-Fli block = blocks EWS/Fli oncoprotein-driven transcription. A673 NR0B1-luciferase reporter, viability-normalised. inhibition, % at 12.6 µM. actives 0.67% (n = 350,000);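 active means mean inhibition of at least 50% after viability correction, with every replicate also passing that limit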;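 further: firefly luciferase signal divided by Alamar Blue viability fluorescence both relative to DMSO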
TWEAK Fn14 block = TWEAK-Fn14 signaling inhibition. actives 2% (n = 360,000). inhibition, % at 10 µM. TWEAK-stimulated Fn14 reporter cells, luciferase luminescence, 8 h; in the data active means inhibition above about 50%
TROY signal inh = blocks TROY-dependent signaling in reporter cells; Q293 LMP1-TROYcd NF-kB luciferase reporter, 4 h; actives 0.98% (n = 360,000); AID 1347056; inhibition, % at 10 µM;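 active means compounds whose plate-normalised and pattern-corrected inhibition of the luciferase reporter signal at the single screening dose is 50% or more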
Hits are given with their value.

For CN(C)CCN(C(=O)/C=C/c1cccs1)c1nc2c(F)cc(F)cc2s1 the results were PAX8 reporter 97, LGR2 inh inactive, TWEAK Fn14 block inactive and TROY signal inh inactive.
COc1ccccc1NC(=O)N1CC[C@@H]2[C@@H](CO)N(C)c3ccc(-c4ccc(F)cc4)cc3[C@@H]21 was read as PAX8 reporter inactive, LGR2 inh inactive and EWS-Fli block inactive.
Screening COC(=O)c1cccc(-c2noc(-c3ccccc3F)n2)c1 returned PAX8 reporter inactive, LGR2 inh inactive, EWS-Fli block 90, TWEAK Fn14 block inactive and TROY signal inh inactive.
O=[N+]([O-])c1ccc(Sc2cccc[n+]2[O-])c2nonc12 was read as PAX8 reporter 102, LGR2 inh inactive, EWS-Fli block 56, TWEAK Fn14 block 94 and TROY signal inh 86.
Screening COc1ccc(C2CC3(O)CC(C#N)(C(=O)N3)C2(C#N)C#N)cc1 (stereo unspecified) returned PAX8 reporter inactive, LGR2 inh inactive, EWS-Fli block inactive, TWEAK Fn14 block 91 and TROY signal inh 82.
For O=C(COC(=O)c1ccccc1NS(=O)(=O)c1cccs1)NCC12CC3CC(CC(C3)C1)C2 the results were PAX8 reporter inactive, LGR2 inh inactive, EWS-Fli block inactive, TWEAK Fn14 block inactive and TROY signal inh 60.5.
`C=CCc1c(C)nc2cc(-c3ccc(C)cc3)[nH]n2c1=O` gave PAX8 reporter inactive, LGR2 inh inconclusive, EWS-Fli block inactive, TWEAK Fn14 block 63 and TROY signal inh inactive.
CC(C)NC(=O)Nc1ccc2c(c1)C(=O)N([C@H](C)CO)C[C@@H](C)[C@H](CN(C)C(=O)c1ccncc1)OCCCC[C@@H](C)O2 was read as PAX8 reporter inactive and LGR2 inh inactive.
For COC/C=C/C1=CC2=CC(=O)C(C)(OC(=O)c3cnc4ccccc4n3)C(=O)C2=CN1c1ccccc1 (stereo unspecified) the results were PAX8 reporter 67, LGR2 inh inactive and EWS-Fli block inactive.
Screening Cc1ccc(NC(=O)c2ccc([N+](=O)[O-])o2)cc1S(=O)(=O)N1CCOCC1 returned PAX8 reporter 84, LGR2 inh inactive, EWS-Fli block inactive, TWEAK Fn14 block inactive and TROY signal inh inactive.
Screening N#Cc1ccc(C(=O)Nc2nnc(-c3cccs3)o2)cc1 returned PAX8 reporter inactive, LGR2 inh inactive, EWS-Fli block inactive, TWEAK Fn14 block inactive and TROY signal inh inactive.
CC(C)[C@H](NC(=O)c1ccccc1Cl)C(=O)Nc1nc(-c2ccccn2)cs1 was read as PAX8 reporter inactive, LGR2 inh inactive, EWS-Fli block inactive, TWEAK Fn14 block inactive and TROY signal inh inactive.
For C[C@H]1CCCCO[C@H](CN(C)C(=O)Nc2ccc(C(F)(F)F)cc2)[C@@H](C)CN([C@@H](C)CO)C(=O)c2cc(NC(=O)NC3CCCCC3)ccc2O1 the results were PAX8 reporter inactive, LGR2 inh inactive and EWS-Fli block inactive.
Screening O=C(NCCN1CCOCC1)c1ccc(Cl)c(S(=O)(=O)N2CCCC2)c1 returned PAX8 reporter inactive, LGR2 inh inactive, EWS-Fli block inactive, TWEAK Fn14 block inactive and TROY signal inh inactive.
CC1(C)CC(=O)C=C(N2CCNCC2)C1 was read as PAX8 reporter inactive, TWEAK Fn14 block inactive and TROY signal inh inactive.
`O=C1Nc2ccccc2SC1c1ccccc1` (stereo unspecified) gave PAX8 reporter inactive, LGR2 inh inactive, EWS-Fli block inactive, TWEAK Fn14 block inactive and TROY signal inh inactive.
CNC1CCc2cc(OC)c(OC)c(OC)c2-c2ccc(SC)c(=O)cc21 (stereo unspecified) was read as PAX8 reporter 71.8, LGR2 inh inactive, EWS-Fli block inactive, TWEAK Fn14 block inactive and TROY signal inh inactive.
C/C(=N\NC(=O)c1n[nH]c2c1CCC2)c1ccco1 was read as PAX8 reporter inactive, LGR2 inh inactive, EWS-Fli block inactive, TWEAK Fn14 block 58.6 and TROY signal inh inactive.
Screening COc1ccc(-c2nn(-c3ccccc3)cc2C(=O)NC(=S)NNC(=O)c2ccncc2)cc1 returned PAX8 reporter inactive, LGR2 inh inactive, EWS-Fli block inactive, TWEAK Fn14 block 60 and TROY signal inh inactive.
Screening O=C(O)c1ccccc1-c1ccc(C=c2sc3nc4cc(Br)cnc4n3c2=O)o1 returned PAX8 reporter inactive, LGR2 inh inactive, EWS-Fli block inactive, TWEAK Fn14 block 54 and TROY signal inh inactive.
`CCCCCCCCCn1c2c(c(=N)c3c1CCC3)CCCC2` gave TWEAK Fn14 block 57 and TROY signal inh 51.
For Cc1ccsc1/C=N\NC(=O)c1n[nH]c2c1CCC2 the results were PAX8 reporter inactive, LGR2 inh 78, TWEAK Fn14 block 81 and TROY signal inh inactive.
For CCC(=O)Nc1ccc2c(c1)C(=O)N(C)C[C@@H](OC)[C@@H](C)CN(C(=O)C1CC1)[C@H](C)CO2 the results were PAX8 reporter inactive, LGR2 inh inactive and EWS-Fli block inactive.
Screening Cc1ccsc1/C=N/NC(=O)CSCc1ccc(Cl)cc1 returned LGR2 inh inactive, TWEAK Fn14 block inactive and TROY signal inh inactive.

Source: PubChem BioAssay
